The campaign covered roughly 22,000 compounds. About 460 (2.1%) were called active. Another 2% or so got no clear call; they are omitted. What follows is part of a selection rich in actives, with near analogues and random picks from the rest. Values without a mark were called inactive.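 How the source made its calls: active means mean inhibition across valid replicates above about 65% (limit read from the data); inconclusive means mean under the limit, yet half or more replicates past it; inactive means the rest.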

The record followed here is PubChem BioAssay AID2313 (Broad Institute, 2010).

The test can be described thus: Shh-driven Gli reporter inhibition – luminescence, Shh-LIGHT2 cells, Gli-luciferase, primary screen (AID 2313).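 Further: pathway switched on by Shh-conditioned medium diluted 1 in 25 in low serum.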 The settings on record: 30 h, hits give high values.
Take `COc1ccc(NC(=O)N(C)C[C@H]2Oc3c(NC(=O)NC(C)C)cccc3C(=O)N([C@@H](C)CO)C[C@H]2C)cc1`: the inhibition was -18.8%.

Take `CC(C)NC(=O)Nc1ccc2c(c1)C(=O)N([C@@H](C)CO)C[C@@H](C)[C@H](CN(C)Cc1ccc(C(=O)O)cc1)O2`: the inhibition was -19.8%.

For the molecule `COc1ccc(S(=O)(=O)Nc2cccc3c2O[C@H](CN(C)C(=O)Nc2cccc4ccccc24)[C@H](C)CN([C@@H](C)CO)C3=O)cc1`, the inhibition is 46.2%.

For the molecule `CC(C)NC(=O)N(C)C[C@@H]1Oc2ccc(N(C)C)cc2C(=O)N([C@@H](C)CO)C[C@H]1C`, the inhibition was -15.2%.

In the case of `C[C@@H]1O[C@@H](O[C@H]2[C@@H](Oc3cc(O)c4c(c3)O[C@H](c3ccc(O)cc3)CC4=O)O[C@H](CO)[C@@H](O)[C@@H]2O)[C@H](O)[C@H](O)[C@H]1O`, the inhibition is -8.61%.

Take `Oc1c(Cl)cc(Cl)c(Cl)c1Cc1c(O)c(Cl)cc(Cl)c1Cl`: the inhibition is 102% (active).

Turning to `C[C@H]1CN([C@@H](C)CO)C(=O)c2cccc(NC(=O)C3CC3)c2O[C@@H]1CN(C)S(=O)(=O)c1ccc(F)cc1`, the inhibition is -1.67%.

Consider `C[C@@H]1CN([C@@H](C)CO)C(=O)c2cc(NC(=O)c3ccncc3)ccc2O[C@@H]1CN(C)Cc1ccncc1`, for which the inhibition is 9.73%.

With `CC1(C)CC[C@@]2(C(=O)O)C(C1)C1=CCC3[C@@]4(C)CC[C@H](O)C(C)(C)C4CC[C@@]3(C)[C@]1(C)C[C@H]2O` (stereo partly specified), the inhibition is -24.6%.

In the case of `Cc1ccc(S(=O)(=O)N(C)C[C@H]2Oc3c(NS(=O)(=O)c4ccc(Cl)cc4)cccc3C(=O)N([C@H](C)CO)C[C@@H]2C)cc1`, the inhibition is -17.4%.

As to `COc1ccc(NC(=O)Nc2ccc3c(c2)CC(=O)N([C@H](C)CO)C[C@H](C)[C@H](CN(C)Cc2ccncc2)O3)cc1`, the inhibition is 32.2%.

For the molecule `O=C(O)c1c(Br)c(Br)c(Br)c(Br)c1-c1c2ccc(=O)cc-2oc2cc(O)ccc12`, the inhibition is -5.58%.

For `C1=C(c2cccs2)CC(c2cccs2)=NN=C1c1cccs1`, the inhibition is -1.01%.

For `COc1ccc(CCN=C2SCC(=O)N2Cc2ccccc2)cc1OC`, the inhibition is 13.3%.

Regarding `COc1ccc(NC(=S)SC)cc1OC`, the inhibition was -54.6%.

Consider `C[C@@H]1CCCCO[C@H](CN(C)C(=O)NC2CCCCC2)[C@@H](C)CN([C@H](C)CO)C(=O)c2cc(NC(=O)CCC(F)(F)F)ccc2O1`, for which the inhibition is 20.6%.

For the molecule `O=C(CSc1nnc2n1CCCN2)c1ccccc1`, the inhibition was -28.2%.

Turning to `Cc1cc(C)n2nc(-c3ccc(C(C)(C)C)cc3)cc2n1`, the inhibition is -92.6%.

With `Cc1ccc(-n2nnnc2-c2cnn(-c3ccccc3)c2C)cc1`, the inhibition is 88.7% (active).

With `CCCN(C)C[C@@H]1OCCCC[C@@H](C)Oc2ccc(NC(=O)CCCN(C)C)cc2C(=O)N([C@H](C)CO)C[C@@H]1C`, the inhibition is -7.4%.

On to `C[C@@H]1CN([C@@H](C)CO)C(=O)c2cccc(NC(=O)NC3CCCCC3)c2O[C@@H]1CN(C)CC1CCCCC1`, for which the inhibition is -35.3%.

For the molecule `C[C@@H]1CN([C@H](C)CO)C(=O)Cc2cc(NC(=O)Nc3ccc(C(F)(F)F)cc3)ccc2O[C@H]1CN(C)Cc1ccc(-c2ccccc2)cc1`, the inhibition is -14%.

For `CC(=O)Nc1nc2ccccc2s1`, the inhibition was -52.3%.

As to `Cc1ccc(S(=O)(=O)N(C)C[C@H]2Oc3c(NC(=O)C4CC4)cccc3C(=O)N([C@@H](C)CO)C[C@@H]2C)cc1`, the inhibition is 28.4%.

Turning to `COc1ccc(CNC(=O)c2c(C)oc3c2cc(OC(C)=O)c2ccccc23)cc1`, the inhibition is -2.05%.

Consider `COc1ccc(CN(C)C[C@H]2Oc3ccc(NS(=O)(=O)c4ccc(C)cc4)cc3C(=O)N([C@@H](C)CO)C[C@H]2C)cc1`, for which the inhibition is 29.4%.

Turning to `C[C@H]1CN([C@@H](C)CO)C(=O)Cc2cc(NC(=O)CCC(F)(F)F)ccc2O[C@H]1CN(C)C(=O)NC1CCCCC1`, the inhibition was -30.3%.

`C[C@@H]1CN([C@H](C)CO)C(=O)Cc2cc(NS(=O)(=O)c3ccc(Cl)cc3)ccc2O[C@H]1CN(C)S(=O)(=O)c1cccs1`: the inhibition was -21.8%.

In the case of `Cc1ccc(-c2c[n+](=O)c3c(n2[O-])CCC3)cc1`, the inhibition is -26.9%.

Consider `S=C(NCC1CC1)Nc1ccc(Cl)cc1`, for which the inhibition is -35.4%.

For `O=C(Oc1cccc(C(F)(F)F)c1)c1cc2ccc3ccccc3c2s1`, the inhibition is -31.9%.

Regarding `C[C@@H]1CN([C@H](C)CO)C(=O)Cc2cc(NS(C)(=O)=O)ccc2O[C@H]1CN(C)S(=O)(=O)c1ccccc1`, the inhibition was -3.98%.

Take `C[C@H]1CN([C@@H](C)CO)C(=O)c2cc(NC(=O)Cc3cn(C)c4ccccc34)ccc2O[C@@H]1CN(C)Cc1ccc(Cl)c(Cl)c1`: the inhibition was 15.9%.

`C[C@H]1CN([C@@H](C)CO)C(=O)Cc2cc(NS(=O)(=O)c3cn(C)cn3)ccc2O[C@H]1CN(C)C(=O)Nc1ccc(F)cc1`: the inhibition was 6.67%.

In the case of `C[C@H]1CN([C@@H](C)CO)C(=O)Cc2cc(NC(=O)C3CC3)ccc2O[C@H]1CN(C)C(=O)Nc1ccc(C(F)(F)F)cc1`, the inhibition is -16.6%.

Turning to `C[C@@H]1CCCCO[C@H](CN(C)Cc2ccc(Cl)c(Cl)c2)[C@@H](C)CN([C@H](C)CO)C(=O)c2cc(NS(=O)(=O)c3cn(C)cn3)ccc2O1`, the inhibition is -46.4%.

For `Cc1noc(C)c1NC(=O)Nc1ccc2c(c1)CC(=O)N([C@H](C)CO)C[C@@H](C)[C@@H](CN(C)S(=O)(=O)c1ccc(Cl)cc1)O2`, the inhibition was -13.6%.

`COc1ccc(CN(C)C[C@H]2OCCCC[C@@H](C)Oc3ccc(NC(=O)Nc4cccc5ccccc45)cc3C(=O)N([C@H](C)CO)C[C@@H]2C)cc1`: the inhibition was 17.8%.

In the case of `C[C@H](CO)N1C[C@H](C)[C@H](CN(C)CC2CC2)Oc2ccc(NS(=O)(=O)c3ccccc3)cc2CC1=O`, the inhibition is -5.84%.

As for `CC(C)NC(=O)N(C)C[C@H]1Oc2c(NS(=O)(=O)c3cccs3)cccc2C(=O)N([C@H](C)CO)C[C@H]1C`, the inhibition was -35.4%.

Regarding `Cc1ccc(S(=O)(=O)N(C)C[C@@H]2Oc3c(NC(=O)C4CC4)cccc3C(=O)N([C@H](C)CO)C[C@@H]2C)cc1`, the inhibition was 115% (active).

As for `COc1ccc(S(=O)(=O)N(C)C[C@H]2Oc3c(NC(=O)Nc4ccc5c(c4)OCO5)cccc3C(=O)N([C@H](C)CO)C[C@@H]2C)cc1`, the inhibition is 18.1%.

With `C[C@@H]1CN([C@@H](C)CO)C(=O)c2cccc(NC(=O)c3nc4ccccc4s3)c2O[C@@H]1CN(C)Cc1ccc(Cl)c(Cl)c1`, the inhibition is -17.7%.

As for `Cc1ccc2nc(Nc3ccccc3)cc(C)c2c1`, the inhibition was 72.3% (active).

Consider `CCOC(=O)c1nnn2c3ccccc3c(=O)n(C)c12`, for which the inhibition is -16.2%.

For `C[C@@H]1CN([C@H](C)CO)C(=O)c2cccc(N(C)C)c2O[C@H]1CN(C)S(=O)(=O)c1cn(C)cn1`, the inhibition was 3.08%.

With `CC(=O)Nc1ccc(Nc2c3c4c(cccc4[nH]c2=O)C(=O)c2ccccc2-3)cc1`, the inhibition is 88.2% (active).

Turning to `C[C@H](CO)N1C[C@H](C)[C@H](CN(C)Cc2ccc3c(c2)OCO3)Oc2c(cccc2N(C)C)C1=O`, the inhibition was -27.6%.

`O=C1C(c2ccccc2)CCCC1c1ccccc1` (stereo unspecified): the inhibition is 22.1%.

Regarding `Cc1noc(C)c1NC(=O)Nc1ccc2c(c1)C(=O)N([C@@H](C)CO)C[C@H](C)[C@H](CN(C)S(=O)(=O)c1ccc(Cl)cc1)O2`, the inhibition was -26.2%.

As for `CCC/C=C/C=C/C1CC(O)C(O)C1C(=O)O` (stereo unspecified), the inhibition was -18%.

Turning to `C[C@H]1CN([C@@H](C)CO)C(=O)Cc2cc(NS(C)(=O)=O)ccc2O[C@@H]1CN(C)CC1CC1`, the inhibition is 70.7% (active).

As for `COc1ccc(NC(=O)N(C)C[C@@H]2Oc3c(NC(=O)Nc4cccc5ccccc45)cccc3C(=O)N([C@@H](C)CO)C[C@H]2C)cc1`, the inhibition was 3.07%.

For the molecule `C[C@@H]1CN([C@H](C)CO)C(=O)Cc2cc(NC(=O)C3CCCCC3)ccc2O[C@@H]1CN(C)S(C)(=O)=O`, the inhibition was -14.6%.

`C[C@@H]1CN([C@@H](C)CO)C(=O)c2cc(NC(=O)Nc3ccc(C(F)(F)F)cc3)ccc2O[C@@H]1CN(C)Cc1ccncc1`: the inhibition is 10.7%.

As to `COc1ccc(NC(=O)Nc2ccc3c(c2)C(=O)N([C@@H](C)CO)C[C@H](C)[C@H](CN(C)CC2CCCCC2)O3)cc1`, the inhibition is -5.89%.

Turning to `C[C@H](CO)N1C[C@H](C)[C@@H](CN(C)Cc2ccc(Cl)c(Cl)c2)Oc2c(NC(=O)Nc3ccccc3)cccc2C1=O`, the inhibition was -0.821%.

Turning to `C[C@@H]1CN([C@H](C)CO)C(=O)Cc2cc(NC(=O)Nc3ccccc3)ccc2O[C@H]1CN(C)Cc1ccc(Cl)c(Cl)c1`, the inhibition is -42%.

As to `Cc1ccc(OCc2n[nH]c(=S)n2C2CCCCC2)c2c1CCC2`, the inhibition is 9.84%.

As for `C[C@@H]1CC[C@]2(C(=O)O)CC[C@]3(C)C(=CCC4[C@@]5(C)CC[C@H](O)[C@](C)(C(=O)O)C5CC[C@]43C)C2[C@]1(C)O` (stereo partly specified), the inhibition is -18.2%.

Consider `O=C1C2CC3CC1CC(C(=O)O)(C3)C2`, for which the inhibition is -15.4%.

By inhibition is commonly meant the drop in the measured response relative to a control, in per cent.
